# Measured values from PubChem BioAssay.
# Activity calls are given as the source filed them.
# Tests used:
# [1] = system: PRMT1 (protein arginine N-methyltransferase 1); assay: small molecules binding arginine methyltransferase PRMT1 – biochemical, small-molecule microarray, 635 nm fluorescence, primary screen (AID 1088); settings: higher = more signal;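 also: binding of Prmt1 protein to compounds spotted on small-molecule microarray slides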
# [2] = growth effects on S. cerevisiae YJM789 – YJM789 clinical isolate, OD600, 24 h, basal, primary screen (AID 1089); settings: higher = more signal, called active from +8 up or from −8 down;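 also: growth of clinical yeast isolate S. cerevisiae YJM 789 seeded 1000 cells per well; test concentration not given here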
# [3] = S. pombe growth modifiers, basal conditions – strain 972, OD600, 24 h, no modulator, primary screen (AID 1090);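 also: basal condition with compound alone and no growth modifier present; test concentration not given here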; settings: S. pombe 972 growth, higher = more signal, called active from +8 up or from −8 down
# [4] = budding yeast growth modifiers under rapamycin – strain BY4716, OD600, 96 h, primary screen (AID 1091); also: test concentration not given here; settings: S. cerevisiae BY4716 + rapamycin, higher = more signal, called active from +8 up or from −8 down
# [5] = target: Torsin-1A-interacting protein 2 (Homo sapiens) (UniProt Q8NFQ8); assay: small molecules binding lysate-expressed LULL1 – cell lysate, human LULL1 lysate, 635/667 nm fluorescence, primary screen (AID 1092); settings: small-molecule microarray, hLULL1 lysate binding, 635 nm fluorescence; higher = more signal;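 also: probe is lysate of COS7 cells overexpressing human LULL1; score merges per-feature 667 nm fluorescence with signal-to-noise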
# Chain of Torsin-1A-interacting protein 2 (Homo sapiens) (Q8NFQ8 whole entry, looked up): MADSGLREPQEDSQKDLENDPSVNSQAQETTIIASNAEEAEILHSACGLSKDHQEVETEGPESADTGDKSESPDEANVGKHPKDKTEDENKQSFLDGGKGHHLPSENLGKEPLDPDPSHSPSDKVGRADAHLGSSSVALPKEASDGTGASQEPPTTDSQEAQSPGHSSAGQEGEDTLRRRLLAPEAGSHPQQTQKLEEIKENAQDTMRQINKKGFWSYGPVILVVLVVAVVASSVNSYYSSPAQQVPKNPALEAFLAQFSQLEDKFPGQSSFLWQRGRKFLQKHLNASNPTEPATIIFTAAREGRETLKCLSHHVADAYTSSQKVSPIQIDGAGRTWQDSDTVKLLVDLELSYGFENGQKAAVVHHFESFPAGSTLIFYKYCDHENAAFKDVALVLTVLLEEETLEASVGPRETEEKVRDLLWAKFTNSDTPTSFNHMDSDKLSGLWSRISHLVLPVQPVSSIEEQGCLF
# [6] = optical density change of DRC41 E. coli – strain DRC41, OD650, 24 h, E. coli filamentation project, primary screen (AID 1093);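 also: MC1000 strain lacking acrAB efflux and sulA so SOS filamentation is blocked; test concentration not given here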; settings: E. coli DRC41 growth, higher = more signal, called active from +8 up or from −8 down
# [7] = probe aLefty2 binding to arrayed compounds – biochemical, biotinylated probe, 635/667 nm fluorescence, primary screen (AID 1094); settings: small-molecule microarray, higher = more signal;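 also: score merges spot fluorescence near 667 nm with spot signal-to-noise ratio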
# [8] = system: Noggin (protein binding on small-molecule microarray); assay: small molecules binding Noggin protein – biochemical, 635/667 nm fluorescence, primary screen (AID 1095); settings: 635 nm fluorescence, higher = more signal;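 also: score merges 667 nm feature fluorescence with signal to noise over triplicate slides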
# [9] = target: Neurogenic locus notch homolog protein 3 (Homo sapiens) (UniProt Q9UM47); assay: small molecules binding NOTCH3 protein – biochemical, 635/667 nm fluorescence, primary screen (AID 1096); settings: small-molecule microarray, 635 nm fluorescence, higher = more signal
# Chain of Neurogenic locus notch homolog protein 3 (Homo sapiens) (Q9UM47 whole entry, looked up): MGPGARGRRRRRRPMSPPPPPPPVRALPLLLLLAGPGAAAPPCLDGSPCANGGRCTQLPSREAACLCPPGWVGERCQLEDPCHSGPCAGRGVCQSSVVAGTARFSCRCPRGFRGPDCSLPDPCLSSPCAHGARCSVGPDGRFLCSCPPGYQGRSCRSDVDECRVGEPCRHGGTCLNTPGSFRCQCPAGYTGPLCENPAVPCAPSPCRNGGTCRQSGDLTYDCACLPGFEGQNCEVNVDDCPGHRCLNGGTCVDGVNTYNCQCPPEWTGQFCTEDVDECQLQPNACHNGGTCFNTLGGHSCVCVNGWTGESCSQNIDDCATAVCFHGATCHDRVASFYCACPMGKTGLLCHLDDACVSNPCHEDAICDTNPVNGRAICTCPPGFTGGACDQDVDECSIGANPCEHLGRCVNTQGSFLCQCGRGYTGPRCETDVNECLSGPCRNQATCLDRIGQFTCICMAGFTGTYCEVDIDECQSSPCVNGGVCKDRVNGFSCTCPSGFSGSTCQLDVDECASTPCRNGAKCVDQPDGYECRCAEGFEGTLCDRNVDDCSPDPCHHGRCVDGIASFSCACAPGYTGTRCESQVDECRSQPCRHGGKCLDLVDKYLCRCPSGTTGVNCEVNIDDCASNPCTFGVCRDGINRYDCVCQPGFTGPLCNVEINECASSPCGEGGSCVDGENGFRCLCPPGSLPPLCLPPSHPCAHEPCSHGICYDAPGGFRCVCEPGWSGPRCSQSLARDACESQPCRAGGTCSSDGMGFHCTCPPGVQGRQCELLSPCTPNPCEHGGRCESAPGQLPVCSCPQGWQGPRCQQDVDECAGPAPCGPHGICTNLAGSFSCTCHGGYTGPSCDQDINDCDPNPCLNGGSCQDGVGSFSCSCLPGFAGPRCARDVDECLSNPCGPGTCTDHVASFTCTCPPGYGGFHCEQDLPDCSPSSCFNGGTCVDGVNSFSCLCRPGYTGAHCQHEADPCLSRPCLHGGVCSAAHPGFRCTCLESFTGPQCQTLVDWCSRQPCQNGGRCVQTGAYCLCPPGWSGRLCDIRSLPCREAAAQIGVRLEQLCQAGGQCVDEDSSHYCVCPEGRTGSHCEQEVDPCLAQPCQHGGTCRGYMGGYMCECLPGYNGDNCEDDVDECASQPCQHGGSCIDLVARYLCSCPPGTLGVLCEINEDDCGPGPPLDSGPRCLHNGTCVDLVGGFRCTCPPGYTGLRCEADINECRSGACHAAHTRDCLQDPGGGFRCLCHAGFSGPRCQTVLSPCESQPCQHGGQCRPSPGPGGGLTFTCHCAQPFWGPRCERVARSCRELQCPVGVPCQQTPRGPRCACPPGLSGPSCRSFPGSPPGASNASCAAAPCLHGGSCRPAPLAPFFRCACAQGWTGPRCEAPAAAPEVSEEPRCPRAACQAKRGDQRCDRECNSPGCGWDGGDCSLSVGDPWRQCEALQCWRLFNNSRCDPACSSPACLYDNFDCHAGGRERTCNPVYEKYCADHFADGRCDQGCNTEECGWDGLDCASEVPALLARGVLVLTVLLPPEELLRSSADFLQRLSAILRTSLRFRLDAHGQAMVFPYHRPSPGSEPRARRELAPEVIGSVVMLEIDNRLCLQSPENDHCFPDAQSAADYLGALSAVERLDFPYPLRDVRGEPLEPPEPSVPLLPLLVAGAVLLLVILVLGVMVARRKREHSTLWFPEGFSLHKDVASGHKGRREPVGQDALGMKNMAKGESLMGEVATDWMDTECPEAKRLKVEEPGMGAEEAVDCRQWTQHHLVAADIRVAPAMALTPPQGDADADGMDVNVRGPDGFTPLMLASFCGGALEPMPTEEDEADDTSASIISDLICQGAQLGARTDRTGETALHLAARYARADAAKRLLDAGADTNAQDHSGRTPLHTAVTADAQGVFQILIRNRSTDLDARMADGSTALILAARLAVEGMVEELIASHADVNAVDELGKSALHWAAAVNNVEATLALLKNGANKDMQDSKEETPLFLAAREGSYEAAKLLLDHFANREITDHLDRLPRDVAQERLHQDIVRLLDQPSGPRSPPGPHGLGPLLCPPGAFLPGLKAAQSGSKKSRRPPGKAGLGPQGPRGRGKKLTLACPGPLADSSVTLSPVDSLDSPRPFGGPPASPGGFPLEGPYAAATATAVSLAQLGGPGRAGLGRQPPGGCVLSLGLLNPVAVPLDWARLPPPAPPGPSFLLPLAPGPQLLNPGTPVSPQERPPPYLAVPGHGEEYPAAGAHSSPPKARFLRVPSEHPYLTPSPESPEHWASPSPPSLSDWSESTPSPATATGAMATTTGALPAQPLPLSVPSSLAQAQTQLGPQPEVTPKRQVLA
# [10] = probe aEGFR binding to arrayed compounds – biochemical, biotinylated probe, 635/667 nm fluorescence, primary screen (AID 1097); settings: small-molecule microarray, higher = more signal;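 also: probe is a biotinylated anti-EGFR antibody binding compounds printed on slides; score combines fluorescence near 667 nm and signal to noise of each spot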
SMILES,composite z-score [1],z-score [2],z-score [3],z-score [4],composite z-score [5],z-score [6],composite z-score [7],composite z-score [8],composite z-score [9],composite z-score [10]
C=CC[C@@H]1C=C[C@H](ON=C[C@@H](NS(=O)(=O)c2ccc(C)cc2)[C@H](C)C=CCC(=O)OC)[C@@H](CO)O1,-0.248,-0.605 (inactive),0.757 (inactive),-0.0333 (inactive),0.324,0.354 (inactive),-0.11,0.659,-0.531,-0.0715
COc1ccc(COC(=O)NN=C2C[C@@H](O)[C@@H](O)[C@@H]3[C@@H]4C(=O)N(C(C)(C)C)C(=O)[C@@H]4CC[C@@H]23)cc1,1.16,-1.26 (inactive),-0.573 (inactive),-0.731 (inactive),0.515,1.09 (inactive),-0.005,0.0364,1.02,-0.03
CCO[C@H](c1cc(OC)cc([N+](=O)[O-])c1OC)[C@H](C)[C@@H](OC)[C@H](C)C=CCC(=O)OC,0.836,0.443 (inactive),-0.463 (inactive),-0.604 (inactive),0.945,-0.466 (inactive),0.0632,-0.0645,1.06,-0.0069
COc1cccc([C@H](O)Cn2cc(-c3ccc(CON=C(C)C)cc3)nn2)c1,0.0112,-0.733 (inactive),0.16 (inactive),-0.625 (inactive),-0.441,1.2 (inactive),-0.0561,-0.197,-1.27,0.0709
C[C@@H](c1ccccc1)N1C(=O)[C@H]2[C@H]3[C@H](O)[C@H](O)CC(=NNC(=O)OCc4ccccc4)[C@@H]3CC[C@H]2C1=O,1.57,-0.291 (inactive),0.452 (inactive),5.24 (inactive),0.0265,0.482 (inactive),-0.19,1.89,-0.11,-0.508
CC(C)(C)N1C(=O)[C@H]2[C@H]3[C@H](O)[C@H](O)CC(=NOC[C@@H](O)COCc4ccco4)[C@H]3CC[C@H]2C1=O,0.446,0.009 (inactive),0.287 (inactive),-0.229 (inactive),0.937,0.697 (inactive),0.0913,-0.192,-0.0654,-0.12
COC(=O)[C@H](C)NC(=O)CCC1CC(OC(=O)NCc2ccc3c(c2)OCO3)CC2(CCCC(COC(=O)NCc3ccccc3)O2)O1 (stereo not given in full),1.23,0.24 (inactive),0.532 (inactive),0.274 (inactive),1.64,0.326 (inactive),-0.157,0.888,1.09,-0.0234
CCOC(=O)CCN1C(=O)[C@H]2[C@H]3[C@H](O)[C@H](O)CC(=NNC(=O)OCc4ccccc4)[C@H]3CC[C@H]2C1=O,-0.0993,-0.756 (inactive),0.59 (inactive),-0.596 (inactive),-1.53,-0.287 (inactive),-0.0515,0.608,0.032,-0.103
COC(=O)[C@H](C)NC(=O)CCC1CC(OC(=O)NCc2cccc3ccccc23)CC2(CCCC(COC(=O)NCCC(C)C)O2)O1 (stereo not given in full),0.651,-0.518 (inactive),-1.07 (inactive),-0.642 (inactive),1.84,0.384 (inactive),-0.205,0.352,0.504,-0.112
CCOC(=O)CCN1C(=O)[C@H]2[C@H]3[C@H](O)[C@H](O)CC(=NNC(=O)OCc4ccc(OC)cc4)[C@H]3CC[C@H]2C1=O,0.271,0.0811 (inactive),-0.257 (inactive),-0.577 (inactive),0.282,-0.31 (inactive),0.0108,0.335,0.316,0.0289
O=C1[C@H]2[C@H]3[C@H](O)[C@H](O)CC(=NOCc4ccccc4)[C@H]3CC[C@H]2C(=O)N1C1CCCCC1,0.542,-0.577 (inactive),-0.355 (inactive),-0.858 (inactive),1.23,0.119 (inactive),-0.162,0.423,1.14,-0.0691
CC(C)=NO[C@@H](C)c1cn([C@H](CO)Cc2ccccc2)nn1,0.99,-1.93 (inactive),-2.29 (inactive),-0.735 (inactive),1.03,-0.409 (inactive),-0.127,0.946,0.331,0.255
CCOC(=O)NN=C1C[C@@H](O)[C@@H](O)[C@@H]2[C@@H]3C(=O)N(C[C@@H]4CCCO4)C(=O)[C@@H]3CC[C@H]12,0.611,-1.43 (inactive),-0.318 (inactive),-0.0602 (inactive),0.448,0.416 (inactive),-0.179,0.481,0.411,-0.0668
CON=C(C)CCN1CCc2nc(-c3ccccc3)c(-c3ccccc3)cc2C1,0.0214,-1.08 (inactive),-17.2 (active),-3.67 (inactive),-0.919,1.69 (inactive),-0.0699,0.107,0.556,-0.158
CCOC(=O)[C@H](CC(C)C)NC(=O)CCC1CC(OC(=O)NCCc2ccc(F)cc2)CC2(CCCC(COC(=O)NCCCN3CCCC3=O)O2)O1 (stereo not given in full),0.838,-0.388 (inactive),0.531 (inactive),0.0799 (inactive),1.26,0.546 (inactive),-0.132,0.144,0.965,-0.0208
CC(C)CON=C1C[C@@H](O)[C@@H](O)[C@@H]2[C@@H]3C(=O)N(C(C)(C)C)C(=O)[C@@H]3CC[C@@H]12,1.37,0.118 (inactive),-0.182 (inactive),-0.147 (inactive),-0.495,0.222 (inactive),-0.317,1.02,-0.269,-0.0638
C[C@@H]1C=CCC(=O)OC[C@H](C)C(=O)N[C@@H](Cc2ccccc2)C(=O)OC1,-0.431,0.214 (inactive),-1.06 (inactive),-0.0603 (inactive),0.146,-0.234 (inactive),-0.192,0.79,-0.019,-0.0513
C#CCCCON=C1C[C@@H](O)[C@@H](O)[C@@H]2[C@@H]3C(=O)N(CC)C(=O)[C@@H]3CC[C@H]12,1.37,-0.276 (inactive),-0.26 (inactive),-0.247 (inactive),2.11,0.216 (inactive),-0.25,0.726,0.348,-0.174
O=C1C=C[C@@H](O)[C@@H]2[C@@H]3C(=O)N(c4cccc(Oc5ccccc5)c4)C(=O)[C@@H]3CC[C@@H]12,0.491,0.162 (inactive),-0.753 (inactive),-0.0875 (inactive),0.36,0.533 (inactive),-0.204,0.403,0.477,0.0443
O=C(NN=C1C[C@@H](O)[C@@H](O)[C@@H]2[C@@H]3C(=O)N(Cc4ccc5c(c4)OCO5)C(=O)[C@@H]3CC[C@@H]12)OCc1ccccc1,-0.0443,0.186 (inactive),-0.475 (inactive),-0.4 (inactive),0.418,0.885 (inactive),0.0026,-0.0248,-0.142,-0.0433
CCN1C(=O)[C@H]2[C@H]3[C@H](O)[C@H](O)CC(=NO[C@H](C)c4cn([C@@H]5COC[C@H]5O)nn4)[C@@H]3CC[C@H]2C1=O,0.489,0.415 (inactive),1.01 (inactive),1.36 (inactive),0.413,0.445 (inactive),-0.129,-0.127,0.0689,-0.0678
O=C1C2=CC[C@H]3C(=O)N(C4CCCCC4)C(=O)[C@H]3[C@H]2[C@H](O)[C@@H]2O[C@H]12,-0.642,-0.163 (inactive),-6.78 (inactive),-1.25 (inactive),0.821,-0.391 (inactive),-0.196,-0.725,-1.63,-0.0389
COC(=O)[C@H](C)NC(=O)CCC1CC(OC(=O)NCc2cccc3ccccc23)CC2(CCCC(COC(=O)NCc3cccc(C(F)(F)F)c3)O2)O1 (stereo not given in full),1.41,-2.05 (inactive),-0.645 (inactive),0.523 (inactive),1.78,-1.21 (inactive),-0.139,0.6,1.09,0.151
O=C1C[C@H](c2ccccc2)[C@H](c2ccc(Br)cc2)O1,-0.146,-3.83 (inactive),-11.8 (active),-1.84 (inactive),-0.247,0.421 (inactive),-0.224,0.401,-0.489,-0.17
CCN1C(=O)[C@H]2[C@H]3[C@H](O)[C@H](O)CC(=NNC(=O)OCc4ccccc4)[C@H]3CC[C@H]2C1=O,-0.72,-0.0067 (inactive),0.0826 (inactive),-0.144 (inactive),-0.3,-0.667 (inactive),0.0166,0.667,-0.169,-0.132
CC(=O)OC[C@H]1O[C@@H](ON=C(C)C)[C@H](OC(C)=O)[C@@H](OC(C)=O)[C@@H]1OC(C)=O,-0.312,0.559 (inactive),-0.159 (inactive),0.196 (inactive),-1.31,-0.109 (inactive),0.089,0.0419,-1.53,-0.0393
CCOC(=O)CCN1C(=O)[C@H]2[C@H]3[C@H](O)[C@H](O)CC(=NOCC=C(C)CCC=C(C)C)[C@H]3CC[C@H]2C1=O,0.467,0.273 (inactive),-0.215 (inactive),-0.188 (inactive),0.0139,0.857 (inactive),0.287,0.386,0.089,0.106
C=CC[C@@H]1C=C[C@H](Oc2ccc(C)cc2)[C@@H](COC(=O)NCc2cccc3ccccc23)O1,0.261,0.697 (inactive),-0.341 (inactive),0.774 (inactive),0.557,-0.61 (inactive),-0.116,0.725,-0.0971,-0.136
COc1ccc(O[C@H]2C=C[C@@H](c3ccccc3)O[C@@H]2COC(=O)CCC(C)=NOC[C@@H](O)COCc2ccco2)cc1,-1.02,-1.2 (inactive),-0.761 (inactive),-0.244 (inactive),-1.82,-0.541 (inactive),-0.443,-1.66,-1.74,-0.48
